From PubChem BioAssay (NCATS)
Several values for one entry are separate records, joined by “and”; a condition that tells them apart may be missing. Equal values may be shown once. Results filed as inconclusive are left out. Activity calls are given as the source filed them. Calls follow the shape of the full dose curve.

target: Cytochrome P450 1A2 (Homo sapiens) (UniProt P05177); test: p450-cyp1a2 (AID 410); details: recombinant CYP1A2, luciferin-ME demethylation, luminescence; series mostly up to 57 µM
Procedure: The P450 gene superfamily is involved in metabolism and the clearance of xenobiotics. This assay used human CYP1A2 to measure the demethylation of luciferin 6' methyl ether (Luciferin-ME; Promega-Glo) to luciferin. The luciferin is then measured by luminescence after the addition of a luciferase detection regeant. Luciferin-ME concentration in the assay was equal to its Km for CYP1A2.
NCGC Assay Protocol Summary:
Two uL of enzyme and substrate mix (final concentrations: 20nM CYP1A2, 100uM Luciferin-ME, 100mM KPO4) were dispensed into a white, solid bottom 1536-well microtiter plate. 23nL of compound was transferred by a pin tool. The plate was incubated at room temperature for 10 min. Two uL of an NADPH regeneration solution (Promega supplied reagent) was dispensed and the reaction was allowed to continue for 60 min at room temperature. Then the reaction was stopped by reconstituted detection reagent. After another 20 min of incubation the plate was read on the ViewLux (Perkin Elmer) at 60 sec exposure and 2x2 binning. This protocol was carried out with Promega-Glo reagents and further information can be found at http://www.promega.com/tbs/tb325/tb325.pdf. Data were normalized to the to AC100 inhibition (57 uM furafylline).
Potency is read from the fitted curve at half-maximal effect.

Sequence of Cytochrome P450 1A2 (Homo sapiens) (P05177 whole entry, looked up): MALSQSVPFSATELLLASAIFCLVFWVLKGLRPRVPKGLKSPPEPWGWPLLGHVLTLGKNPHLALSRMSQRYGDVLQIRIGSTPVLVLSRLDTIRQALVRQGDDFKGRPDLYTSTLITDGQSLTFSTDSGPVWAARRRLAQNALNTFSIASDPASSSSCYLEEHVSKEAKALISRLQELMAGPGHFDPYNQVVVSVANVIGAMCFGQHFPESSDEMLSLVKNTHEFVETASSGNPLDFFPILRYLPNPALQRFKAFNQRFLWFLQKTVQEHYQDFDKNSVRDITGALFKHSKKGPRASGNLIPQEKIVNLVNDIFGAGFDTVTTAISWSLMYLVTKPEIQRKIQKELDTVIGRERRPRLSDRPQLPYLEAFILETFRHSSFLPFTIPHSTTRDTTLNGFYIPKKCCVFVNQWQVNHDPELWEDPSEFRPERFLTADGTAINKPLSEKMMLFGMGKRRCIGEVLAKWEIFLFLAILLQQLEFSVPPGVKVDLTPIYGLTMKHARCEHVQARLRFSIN

Structure (SMILES)	Potency
COc1ccc(-c2nc3cnc(N4CCNCC4)nc3n(CCC#N)c2=O)cc1	15.8 µM (active)
CCNc1ncc2nc(-c3ccc(F)cc3)c(=O)n(C)c2n1	0.501 µM (active)
COc1ccc(Oc2ncc3nc(-c4ccc(F)cc4)c(=O)n(C)c3n2)cc1	2 µM (active)
FC(F)(F)c1ccccc1-c1ccc2ncnc(NCc3cccs3)c2c1	7.94 µM (active)
COc1ccccc1CNc1ncnc2ccc(-c3ccoc3)cc12	2.51 µM (active)
Cc1nc2cnc(Oc3ccccc3)nc2n(C2CC2)c1=O	10 µM (active)
O=C(Oc1ccccc1)N1CCC2(CCCN(c3ncccn3)C2)CC1	10 µM (active)
COc1ccc(C(=O)N2CCC3(CC2)CCN(c2ncccn2)CC3)cc1	inactive
Fc1ccc(Nc2ccnc(-c3ccc4c(c3)OCO4)n2)cc1	0.631 µM (active)
O=C(c1cccc(F)c1)N1CCC[C@@]2(CCN(C(c3ccccc3)c3ccccc3)C2)C1	inactive
COc1cc(=O)n(C)c2c(OC[C@@H](O)C(C)(C)O)cccc12	20 µM (active) and 12.6 µM (active)
COc1ccc(C(=O)N2CCC3(CCCN(Cc4cc(C(F)(F)F)cc(C(F)(F)F)c4)C3)CC2)cc1	inactive
CN(C)[C@@H]1C(=O)C(C(N)=O)=C(O)[C@]2(O)C(=O)C3=C(O)c4c(O)ccc(Cl)c4[C@H](O)[C@H]3C[C@@H]12	inactive
COc1ccc(-n2c(=O)c(CCc3ccccc3)nc3cnc(N(C)C)nc32)cc1	3.16 µM (active)
N[C@@H](C(=O)O)c1ccc(O)c(C(=O)O)c1	inactive
Cc1cnc(CNc2ncnc3ccc(-c4cccc(C#N)c4)cc23)cn1	0.398 µM (active)
CC(=O)NCCNc1ncncc1-c1ccccc1CN(C)C	25.1 µM (active)
COc1ccccc1CNc1ncnc2ccc(-c3cccc(C#N)c3)cc12	0.251 µM (active)
COc1cccc(-c2nc(NCc3cccs3)c3ccccc3n2)c1	0.316 µM (active)
COCCNc1ccnc(-c2c(C)noc2C)n1	2.51 µM (active)

Structure (SMILES)	Potency
C[C@@]12CCC(=O)C=C1CC[C@H]1[C@H]3CC[C@](O)(C(=O)CO)[C@]3(C)CC(=O)[C@@H]12	inactive
CC(=O)N1CCC2(CCCN(c3cccc(-c4ccccc4)c3)C2)CC1	5.01 µM (active)
N#Cc1cccc(NC(=O)N2CCCC3(CCN(C(=O)c4cccc(F)c4)CC3)C2)c1	12.6 µM (active)
COc1cccc(Cn2c(=O)c(-c3cn(C)c4ccccc34)nc3cnc(OC)nc32)c1	15.8 µM (active)
O=C(Nc1cccc(F)c1)N1CC2(CCN(C(=O)c3cnccn3)CC2)C1	inactive
CN1CCCC2(CCN(C(=O)c3cccc(F)c3)CC2)C1	31.6 µM (active)
Cc1noc(C)c1-c1nc(Nc2ccc(F)cc2)c2ccccc2n1	0.251 µM (active)
COc1ccc2[nH]cc(CCNc3ccnc(-c4ccc(C(=O)N(C)C)cc4)n3)c2c1	12.6 µM (active)
O=c1c(-c2ccc(F)cc2)nc2cncnc2n1C1CC1	0.158 µM (active)
c1csc(CNc2nc(-c3ccoc3)nc3ccccc23)c1	0.316 µM (active)
Cn1cccc1C(=O)N1CCC2(CC1)CCN(C(c1ccccc1)c1ccccc1)CC2	5.01 µM (active)
O=C(c1cccc(F)c1)N1CCC2(CC1)CCN(c1ccc(-c3ccccc3)cc1)CC2	inactive
Cc1nc2cncnc2n(Cc2ccc(F)cc2)c1=O	10 µM (active)
Cc1noc(C)c1-c1nccc(N(C)Cc2ccco2)n1	2 µM (active)
CS(=O)(=O)Nc1cccc(-c2nc(N3CCNCC3)c3ccccc3n2)c1	20 µM (active)
CC(C)CN1CCC2(CC1)CCN(C(=O)c1cccc(F)c1)CC2	inactive
Cc1noc(C)c1-c1ccc2ncnc(N(C)Cc3ccco3)c2c1	2.51 µM (active)
Cc1noc(C)c1-c1ccc2ncnc(NCc3ccccc3)c2c1	3.16 µM (active)
COc1ccc(-n2c(=O)c(-c3ccccc3)nc3cnc(N4CCOCC4)nc32)cc1	15.8 µM (active)
CCNc1ncc2nc(-c3ccc(F)cc3)c(=O)n(CCC#N)c2n1	0.631 µM (active)
